# HT1080-NT tox: kills 2HG-producing HT-1080-NT fibrosarcoma cells; 360,000 compounds, 1.6% hits; Potency, µM (series often up to 46.1 µM), hits mostly cytotoxic; HT-1080-NT fibrosarcoma viability, CellTiter-Glo ATP luminescence, 48 h; AID 686970;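 note: NT is the 2HG producing partner of a matched IDH1 knockdown line; nearly all actives have a fitted effect of over 55% in size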
#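 Viability of the 2HG-overproducing fibrosarcoma line after 48 hours of compound exposure at 37 degrees C was determined by luminescence with CellTiter-Glo, and concentration-effect curves were then fitted and categorized.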
# MCF10A rereplic: inducers of DNA re-replication in MCF 10A breast cells | Potency, µM (top dose mostly 46.1 µM), actives largely listed as activators | 350,000 compounds, 2.9% hits | MCF 10A DNA re-replication, Hoechst nuclear intensity, 48 h | AID 624296; note: nearly all actives have a fitted effect of over 50% in size
# KB-3-1 cytotox: kills parental KB-3-1 adenocarcinoma cells; KB-3-1 viability, CellTiter-Glo ATP luminescence, 72 h; Potency, µM (series often up to 46.1 µM), most hits filed as cytotoxic; 400,000 compounds, 1.4% hits; AID 1347075; note: nearly all actives have a fitted effect of over 60% in size
#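 Luminescent ATP read-out (CellTiter-Glo) measures survival of drug-naive KB-3-1 cells after 72 h compound exposure at 37 °C. Titration series was screened from lowest to highest concentration, with DMSO vehicle plates as background controls.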
# KB-V1 cytotox: KB-V1 MDR subline cytotoxicity. Potency, µM (series often up to 46.1 µM), actives largely listed as cytotoxic. KB-V1 MDR cells viability, CellTiter-Glo, 72 h. 400,000 compounds, 3.4% hits. AID 1347076; note: nearly all actives have a fitted effect of over 60% in size
#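 KB-V1 MDR subline cells in DMEM (phenol-red free, 10% FBS) exposed to compounds in qHTS concentration series for 72 h at 37 degrees C. Viability read by CellTiter-Glo luminescence; concentration-effect curves fitted after normalization and correction.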
# SW480 rereplic: inducers of DNA re-replication in SW480 colon cancer cells; SW480 DNA re-replication, Hoechst DNA content imaging, 48 h; Potency, µM (series often up to 46.1 µM), usual class: activators; 340,000 compounds, 1.8% hits; note: nearly all actives have a fitted effect of over 55% in size
#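 Image-based read-out: total Hoechst fluorescence of nuclei (405 nm excitation, 500-530 nm emission), with hits raising the fraction of high-intensity nuclei. SW480 colon cells incubated 48 hr with compounds at 37 C.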
# HT1080 IDH1KD tx: kills HT-1080 cells with IDH1 knockdown | HT-1080 IDH1 knockdown viability, ATP luminescence, 48 h | Potency, µM (doses to about 46.1 µM), most hits filed as cytotoxic | 360,000 compounds, 2% hits | AID 686971
#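 Assay cells: HT-1080 with IDH1 knockdown, 750 per well, RPMI/5% FBS. Exposure: 48 h at 37 °C following 2 h pre-incubation. Read: CellTiter-Glo luminescence; fitted concentration-response, curve class assigned.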
# Hits are given with their value; . = inactive; ? = inconclusive; / = not tested or not shown; [ ] = another dose, or the depositor's remark. A selection: hits, their analogues and other compounds. The true share with any hit is near 7.9%. Calls come from the whole dose curve; as a rule, active = well fitted curve in the direction sought with a large enough effect; inconclusive = small, poorly fitted or top-dose-only effect, or another doubt; inactive = no such curve, though single readings can be large; an effect the other way counts as inactive or inconclusive.
SMILES,HT1080-NT tox,MCF10A rereplic,KB-3-1 cytotox,KB-V1 cytotox,SW480 rereplic,HT1080 IDH1KD tx
CCn1c(SCC(=O)Nc2nc(-c3ccccc3)cs2)nnc1-c1ccccc1,?,.,.,18µM,.,?
Cc1c(-c2ccc(F)cc2)nc(N)c(C#N)c1-c1ccco1,?,?,.,.,.,12.6µM
COc1ccccc1NC(=O)CSc1nnc(Cc2cccn2C)n1CCc1ccccc1,.[9.24 µM],.,.,.,.,.
CCOC(=O)c1ccc(NC(=O)c2sc3nc(N4CCOCC4)c4c(c3c2N)CCCC4)cc1,.,2.1µM,.,.,?,.
COc1ccc(-c2csc(N(CCCN(C)C)C(=O)c3cccs3)n2)cc1,12.6µM,.,.,7.31µM,.,11.2µM
CC(C)CCN1CC(O)=C(c2nc3ccccc3[nH]2)C1=N,.,.,.,10µM,.,.
Cc1ccc(S(=O)(=O)Nc2c(C)cc([N+](=O)[O-])cc2C)cc1,.,.,.,.,.,.
CCOCCCn1c(=NC(C)=O)c(C#N)cc2c(=O)n3cccc(C)c3nc21,.,?,.,?,13µM,.
CN1CCN(C(=O)c2ccc(S(=O)(=O)N(C)c3ccccc3)cc2)CC1,.,/,.,.,/,.
COc1ccccc1N1CCN(C(=O)c2ccc3[nH]c4c(c3c2)CC(C)CC4)CC1 (centres undefined),?,?,.,21µM,.,?
Cn1cc(S(=O)(=O)c2ccccc2)c(=O)c2cc(F)c(N3CCN(c4ccccc4)CC3)cc21,/,/,.,.,/,/
COc1cccc(CN2CCN(C(=O)c3ccco3)CC2)c1,.,0.58µM,.,.,.,.
Cc1ccc(Cn2ccsc2=NC(=O)COC(=O)C(C)C)cc1,.,.,16µM,.,.,?
CCc1ccc2[nH]c3nc(SCC(=O)NNC(=O)c4ccc(C(C)(C)C)cc4)nnc3c2c1,.,2.31µM,?,.,5.8µM,.
c1ccc(-c2ccc(-c3nc(-c4ccccn4)no3)cc2)cc1,10µM,.,13µM,8.2µM,.,13µM
CCn1cc2nc(SCc3cccc(OC)c3)n(Cc3ccc(Cl)cc3)c(=O)c2n1,/,/,.,.,/,/
O=C(C[C@H]1C=C[C@@H](NS(=O)(=O)c2ccccc2)[C@@H](CO)O1)NCc1ccc(Cl)c(Cl)c1,.,/,.,.,/,.
Nc1cnccn1,/,/,.,.,/,/
COc1cc(CCC(=O)NCc2ccc3c(c2)CCN3C(=O)c2ccc(F)cc2)cc(OC)c1OC,/,/,.,.,/,/
O=C(c1ccc(CS(=O)(=O)c2c(Cl)cccc2Cl)o1)N1CCN(c2ccccc2)CC1,/,/,.,.,/,/
CCn1c(SCC(=O)Nc2cccnc2Cl)nnc1-c1ccccc1,.,.,.,21µM,.,.
N#Cc1ncc(Br)cn1,.,/,/,/,/,.
CCn1nc(C)cc1-c1nnc(SCC(=O)Nc2ccccc2)n1CCCOC,.,.,.,?,.,.
Oc1[nH]c2ccc(Br)cc2c1N=NC(=S)N1CCOCC1,?,.,.,.,?,1µM
CC(=O)c1ccc(N2CCN(C(=O)COc3ccc4c(c3)CCC4)CC2)cc1,.,.,.,.,.,.
SMILES,HT1080-NT tox,MCF10A rereplic,KB-3-1 cytotox,KB-V1 cytotox,SW480 rereplic,HT1080 IDH1KD tx
Cc1ccc(S(=O)(=O)C(C#N)c2nc3ccccc3nc2N2CC(C)OC(C)C2)cc1C (centres undefined),.,15µM,.,.,?,.
Cc1ccccc1OCC(=O)Nc1ccc(N2CCN(C(=O)c3ccco3)CC2)cc1,?,.,?,7.3µM,.,.
Fc1ccc2c(c1)C1OCCCC1C(c1ccccc1)N2 (centres undefined),?,6.5µM,.,.,?,?
COC(=O)c1ccc(CNCC(O)COc2ccc(-c3ccccc3)cc2)cc1 (centres undefined),.,?,.,.,?,.
COc1ccc(-c2nnc(SCC(=O)Nc3ccc(C)c(C)c3)s2)cc1,/,/,.,.,/,/
COc1cccc(-c2oc3c(c2C#CC2(N)CCCCC2)C(O)CCC3)c1 (centres undefined),16µM,/,?,?,/,?
O=S1(=O)CCS(=O)(=O)C1c1ccccc1,23.1µM,?,.,.,?,20.6µM

# High-throughput results (PubChem BioAssay)
